Data as given in PubChem BioAssay.
Calls of active or inactive are those of the source.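 How the source made its calls, unless noted: active means visually confirmed hit in the image check and inhibition above 20%; inconclusive means visually confirmed hit but inhibition not above 20%; inactive means no visual hit in the image check.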

What was measured:
[1] = inhibitors of TNFa-induced NFkB p65 translocation, primary screen, imaging, HUVEC, MLSMR starter and 10KST1 sets (AID 438;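 active means inhibition above 20% together with a positive visual image hit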;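 further: compound added about 3h40 before a 20 min TNFalpha stimulation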;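 on inhibition: signal is the nuclear over cytoplasmic p65 intensity ratio per well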); conditions: HUVEC TNFa-induced p65 nuclear translocation; cell count: measured here: nuclei count (cytotoxicity indicator), at 2.08 µM; inhibition: at 2 µM, stronger effect = higher value, 0% TNFa-plus-vehicle, 100% no-TNFa wells
[2] = reduction of polyQ htt aggregates in cells – imaging, exon1htt(103Q)mCFP cells, high-content imaging, primary screen (AID 483;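 active means visual image review flags a hit and inhibition of aggregation exceeds 20%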;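 further: compound exposure lasted 3 days before fixation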;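 on nuclei count: percent of the per-plate median nuclei count of sample wells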); conditions: exon1htt(103Q)mCFP cell line, aggregate imaging, at 2 µM; inhibition of aggregation: stronger effect = higher value; nuclei count: measured here: cell count, toxicity
[3] = endothelial E-selectin expression blockers – imaging, HUVEC, immunofluorescence, MLSMR starter and 10KST1 sets, primary screen (AID 487); conditions: HUVEC TNFalpha-induced E-selectin immunofluorescence imaging, at 2 µM; inhibition: stronger effect = higher value; nuclei count: measured here: cell number, toxicity;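 on inhibition: signal is fraction of cell area covered by stained E-selectin grains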;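 on nuclei count: 100% = median nuclei count of all wells on the same plate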
[4] = target: Voltage-gated potassium channel subunit beta-2 (Rattus norvegicus) (UniProt P62483); assay: inhibitors of rat Kvbeta2 reductase activity – biochemical, NADPH fluorescence, primary screen (AID 622;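 active means fluorescence slope higher than the sample average by over 3 SD, cut at about -0.22 in these data, passing the limit was not always enough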;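 further: slope of raw intensity against log time taken from 70 to 1610 s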); conditions: recombinant KvBeta, 4-cyanobenzaldehyde reduction, at 10 µM, stronger effect = higher value
Sequence of Voltage-gated potassium channel subunit beta-2 (Rattus norvegicus) (P62483 whole entry, looked up): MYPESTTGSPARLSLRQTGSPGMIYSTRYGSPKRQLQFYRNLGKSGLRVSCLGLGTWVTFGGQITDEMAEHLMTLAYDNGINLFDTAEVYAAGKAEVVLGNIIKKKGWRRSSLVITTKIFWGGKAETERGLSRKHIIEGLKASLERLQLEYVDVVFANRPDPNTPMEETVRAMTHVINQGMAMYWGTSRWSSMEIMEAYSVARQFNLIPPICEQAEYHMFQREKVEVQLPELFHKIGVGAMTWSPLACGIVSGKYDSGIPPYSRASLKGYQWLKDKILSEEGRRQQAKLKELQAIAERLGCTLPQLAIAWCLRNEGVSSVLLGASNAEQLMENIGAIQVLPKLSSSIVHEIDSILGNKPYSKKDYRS

[5] = target: Voltage-gated potassium channel subunit beta-2 (Rattus norvegicus) (UniProt P62483); assay: enhancers of rat Kvbeta2 NADPH turnover – biochemical, NADPH fluorescence, primary screen (AID 623;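 active means NADPH fluorescence slope more negative than the mean of all samples by about 3 SD, 99.7% confidence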;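 further: fluorescence intensity change per second fitted from 20 to 320 s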); conditions: Recombinant KvBeta, NADPH fluorescence decrease slope, 10 min; at 10 µM; stronger effect = lower value
[6] = target: Alpha-2C adrenergic receptor (Homo sapiens) (UniProt P18825); assay: compounds altering alpha2C-coupled GIRK flux – cell-based, HEK293 alpha2C/GIRK1/2, thallium flux, primary screen (AID 624;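 active means fluorescence slope after compound addition differing from the mean of all screened samples at 99.7% confidence, in either direction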;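 further: slope of fluorescence ratio to pre-addition baseline per second over 15 to 24 s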); conditions: thallium flux BTC fluorescence, at 10 µM, actives lie on both sides
Sequence of Alpha-2C adrenergic receptor (Homo sapiens) (P18825 whole entry, looked up): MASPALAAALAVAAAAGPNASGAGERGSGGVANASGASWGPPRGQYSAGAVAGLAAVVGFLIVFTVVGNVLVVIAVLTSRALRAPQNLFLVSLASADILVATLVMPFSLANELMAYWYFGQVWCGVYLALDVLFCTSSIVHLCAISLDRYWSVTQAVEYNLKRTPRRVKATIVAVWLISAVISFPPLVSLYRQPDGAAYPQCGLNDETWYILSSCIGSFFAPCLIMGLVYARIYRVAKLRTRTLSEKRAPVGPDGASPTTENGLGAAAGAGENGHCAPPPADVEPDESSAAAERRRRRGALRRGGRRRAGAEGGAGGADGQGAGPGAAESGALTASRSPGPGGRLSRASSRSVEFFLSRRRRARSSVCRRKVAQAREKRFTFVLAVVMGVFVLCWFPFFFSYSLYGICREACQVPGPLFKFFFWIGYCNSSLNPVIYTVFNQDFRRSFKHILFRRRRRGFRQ

[7] = blockers of RIG-like receptor reporter activation – cell-based, Sendai virus stimulus, luciferase, 10K MLSCN set, TLR/RLR signaling modifier project, primary screen (AID 602276;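 active means inhibition at or above 50% at 10 µM; inactive means inhibition below 50%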;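 further: firefly luciferase from ISG56 promoter only with Renilla not read in this screen; 0% = Sendai virus plus DMSO and 100% = medium plus DMSO without virus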); conditions: HEK293 RL24 IRF3 luciferase reporter, at 10 µM, stronger effect = higher value
[8] = TLR3 IRF3 reporter activation blockers – cell-based, poly I:C stimulus, luciferase, 10K MLSCN set, primary screen (AID 602277;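 active means inhibition of the reporter signal at or above 50%; inactive means inhibition below 50%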); conditions: HEK293-TLR3 RL24 IRF3 luciferase reporter, at 10 µM, stronger effect = higher value

Structure (SMILES) | cell count [1] | inhibition [1] | inhibition of aggregation [2] | nuclei count [2] [%] | inhibition [3] | nuclei count [3] [%] | fluorescence slope [4] | NADPH fluorescence slope [5] | slope [6] | inhibition [7] | inhibition [8]
CCOC(=O)CSc1nc2cc(C(=O)N3CCC(C(N)=O)CC3)ccc2c(=O)n1-c1ccccc1 | 391 | 4.8% (inactive) | -5.8% (inactive) | 93.5 | -26.1% (inactive) | 95.3 | -0.37 (inactive) | -5.8e-05 (inactive) | 0.00452 (inactive) | 10.8% (inactive) | 9.87% (inactive)
CC1=C(C(=O)NCc2ccccn2)C2(CCC(C)CC2)OC1=O (configuration not stated) | 759 | -5% (inactive) | 16.1% (inactive) | 91.3 | 19.6% (inactive) | 110 | -0.521 (inactive) | -2.4e-05 (inactive) | 0.00608 (inactive) | 12.1% (inactive) | 26.9% (inactive)
Cc1ccc(Nc2cc(-n3nc(C)cc3C)ncn2)cc1 | 378 | 5.2% (inactive) | -9.7% (inactive) | 99.7 | -14.1% (inactive) | 101 | -0.442 (inactive) | -3.4e-05 (inactive) | 0.00717 (inactive) | -0.371% (inactive) | -15.8% (inactive)
O=S(=O)(Nc1cccnc1)c1ccc2c(c1)OCCO2 | 337 | 10.2% (inactive) | 5.2% (inactive) | 88.2 | 16.8% (inactive) | 92 | -0.393 (inactive) | -4.2e-05 (inactive) | 0.00465 (inactive) | 13.5% (inactive) | 17.6% (inactive)
Cc1cc(N)n2nc(-c3ccccc3)cc2n1 | 492 | 1.2% (inactive) | 0% (inactive) | 98.3 | -15.5% (inactive) | 110 | -0.421 (inactive) | -8.6e-05 (inactive) | 0.00566 (inactive) | -31.2% (inactive) | -74.6% (inactive)
O=C(CSc1nc2ccccc2[nH]1)c1ccc2c(c1)OCO2 | 673 | 2.4% (inactive) | -4% (inactive) | 102 | -2.6% (inactive) | 100 | -0.471 (inactive) | -1.2e-05 (inactive) | 0.00599 (inactive) | 18.8% (inactive) | -39.5% (inactive)
Cc1cc(C(F)F)n2nc(C(=O)Nc3ccc(S(=O)(=O)N4CCCCCC4)cc3)nc2n1 | 602 | -6.2% (inactive) | 9.9% (inactive) | 85.5 | -59.4% (inactive) | 96.2 | -0.566 (inactive) | 2.4e-05 (inactive) | 0.00419 (inactive) | 17.7% (inactive) | 22.1% (inactive)
